Measured values reported in PubChem BioAssay AID1159580 (chemical genetic matrix, 2015).
About 2,000 (36%) of roughly 5,500 compounds were called active. Roughly 18% stayed inconclusive and do not appear here. Rule as the data show it: active = normalized growth mostly below about 0.91 (no sharp cut-off); inconclusive = no clear call, values can overlap the other calls; inactive = mostly above about 0.92. The list shows a part of the results.

Assay: chemical genetic growth profiling, strain panel (AID 1159580);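 also: tested at 20 µM; growth read once vehicle control cultures reached saturation at 30 °C; 1 = growth at the plate median or of vehicle wells; lower values mean less growth of the strain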
Conditions: growth OD

Measured: normalized growth

CCc1ccccc1NC(C)=O
inactive: S. cerevisiae deletion strains, locus YAL013W, strain DEP1, hits give low values 1.04 | S. cerevisiae deletion strains, locus YBR229C, strain ROT2, hits give low values 1 | S. cerevisiae deletion strains, locus YDL101C, strain DUN1, hits give low values 1.01 | S. cerevisiae deletion strains, locus YDR150W, strain NUM1, hits give low values 1.01 | S. cerevisiae deletion strains, locus YEL061C, strain CIN8, hits give low values 1.02 | S. cerevisiae deletion strains, locus YGR078C, strain PAC10, hits give low values 1 | S. cerevisiae deletion strains, locus YHR030C, strain SLT2, hits give low values 1.08 | S. cerevisiae deletion strains, locus YHR087W, strain rtc3, hits give low values 1.01 | S. cerevisiae deletion strains, locus YJL187C, strain SWE1, hits give low values 1 | S. cerevisiae deletion strains, locus YJR043C, strain POL32, hits give low values 0.995 | S. cerevisiae deletion strains, locus YJR075W, strain HOC1, hits give low values 0.997 | S. cerevisiae deletion strains, locus YLR039C, strain RIC1, hits give low values 0.992 | S. cerevisiae deletion strains, locus YLR058C, strain SHM2 (second series), hits give low values 0.997 | S. cerevisiae deletion strains, locus YLR085C, strain ARP6, hits give low values 1.01 | S. cerevisiae deletion strains, locus YLR262C, strain YPT6, hits give low values 1.06 | S. cerevisiae deletion strains, locus YML094W, strain GIM5, hits give low values 1.03 | S. cerevisiae deletion strains, locus YMR219W, strain ESC1, hits give low values 1.01 | S. cerevisiae deletion strains, locus YMR263W, strain SAP30, hits give low values 0.998 | S. cerevisiae deletion strains, locus YMR307W, strain GAS1, hits give low values 0.972 | S. cerevisiae deletion strains, locus YNL153C, strain GIM3, hits give low values 1.01 | S. cerevisiae deletion strains, locus YNL298W, strain CLA4 (second series), hits give low values 1.03 | S. cerevisiae deletion strains, locus YNL322C, strain KRE1, hits give low values 0.993 | S. cerevisiae deletion strains, locus YNR030W, strain Alg12, hits give low values 1.03 | S. cerevisiae deletion strains, locus YPL055C, strain LGE1, hits give low values 0.901 | S. cerevisiae deletion strains, locus YPL241C, strain CIN2, hits give low values 1.01 | S. cerevisiae deletion strains, locus YPR135W, strain CTF4, hits give low values 1.24 | S. cerevisiae strains, strain wild type, hits give low values 0.985
